The values that follow come from the supplement of paper PMC10338343.

± gives the standard deviation.

In the experiment the test system is EfPiwi piRISC loaded with piRNA #1 (26 nt). Description: pre-steady-state target cleavage rate (min^-1); auxiliary factor: 500 nM Ephydatia muelleri Gtsf1; guide: piRNA #1 5'p-UGAGGUAGUAGGUUGUAUAGUAUCCA; MIWI and MILI are mouse PIWI proteins and EfPiwi is from a freshwater sponge; tags in brackets are library labels; higher = faster piRNA-guided slicing of the target. The method, boiled down: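 At 33 °C in HEPES–potassium acetate buffer, a transcribed, DNA-blocked target RNA library […] was exposed for 0–8 or 0–960 min to 1 nM active affinity-purified piRISC carrying a single synthetic guide, with or without 500 nM GTSF1 partner protein. Uncleaved targets were sequenced and normalised to depth and to weakly complementary targets. With three trials pooled and k3 capped at 0.0001 min^-1, a burst-and-steady-state fit produced the pre-steady-state cleavage rate.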
As for GGAGACCUAACUAUACAAACCUACUACCUCA, the “pre-steady-state target cleavage rate” value was 0.00462 ± 0.0028. The value for GGAGAGGAUACUAUACUACCUACUACCUGA was 0.00353 ± 0.002; that for GGAGAGGAUACUAUACAACCACUACCUCA was 0.00549 ± 0.0026; that for GGAGUGGAUACUAUACAACCAUGUACCUCA was 0.00412 ± 0.0026. The value for GGAGUGGAUACUUACAACCUACUACCUCA was 0.0233 ± 0.011; that for GGAGUGGAAACUAUACAACCAACUACCUCA was 0.0049 ± 0.0032.

GGAGACCUAACUCUACAACCUACUACCUCA: the “pre-steady-state target cleavage rate” value worked out at 0.0071 ± 0.0032. Consider GGAGACGAUACUAUACAACCUUCUAGCUCA, for which the “pre-steady-state target cleavage rate” value stood at 0.00455 ± 0.0027. The value for GGAGACGAUACUAUACUAACCUACUACCUCA was 0.00448 ± 0.0044; that for GGAGAGGAUACUAUACAACCAACUUCCUCA was 0.00313 ± 0.0024; that for GGAGACGAUACUAUACAACCAACUAGCUCA was 0.00457 ± 0.0027. Then GGAGAGGAUACUAUACAACCUUCUACCUGA, with 0.00393 ± 0.0023; and GGAGAGCAUACUAUACAACCUACUACCUCA, with 0.0285 ± 0.012. Then GGAGUCGAUAGUAUACAACCUACUACCUCA, with 0.0054 ± 0.0038.

Regarding GGAGAGGAUACUAUACAAGCAACUACCUCA, the “pre-steady-state target cleavage rate” value is 0.00405 ± 0.0022. The value for GGAGACGUUACUAUACAACCUUCUACCUCA was 0.00871 ± 0.0043.

With GGAGACGAUACUAUACAUACCUACUACCUCA, the “pre-steady-state target cleavage rate” value came out at 0.00857 ± 0.0043. As for GGAGACGAUACUAUACAACCUACUCACCUCA, the “pre-steady-state target cleavage rate” value is 0.00418 ± 0.0019. Take GGAGAGGAUACUAUACAACCUUGUACCUCA: the “pre-steady-state target cleavage rate” value stood at 0.00294 ± 0.0029. Then GGAGUGGAUACUAUACAACCUUCUACGUCA, with 0.00426 ± 0.0016; and GGAGACCAUACUAUACACACCUACUACCUCA, with 0.00511 ± 0.0031; and GGAGUGGAUAAUAUACAACCUACUACCUCA, with 0.0105 ± 0.0047.

Regarding GGAGACCUUACUAUACAACCACUACCUCA, the “pre-steady-state target cleavage rate” value worked out at 0.0103 ± 0.0057. The value for GGAGACCUAUGAUAUGUACCUUCUACCUGA was less than 0.0001.
